# Rows were chosen to be rich in hits. Some 8.3% of all compounds tested hit in one or more screens of this group.
# FMDV inh – High Throughput Screening for Foot and Mouth Disease Virus Antivirals; FMDV antiviral cell-based qHTS; Potency, µM (doses to about 57.9 µM), for inactives: at the top dose activity change, negative = inhibition, actives largely listed as inhibitors; 1.2% of 410,000 active; AID 1159524, 2015; calls by dose curve; tested in HEK293T cells; note: read-out not given here; potency is the fitted concentration of half-maximal effect; nearly all actives have a fitted effect of over 45% in size
# Giardia FBPA inh – qHTS Assay for Inhibitors of Fructose-1,6-bisphosphate Aldolase from Giardia Lamblia | 0.71% of 290,000 active | Potency, µM (top dose mostly 59.6 µM), for the others: at the top dose activity, negative = inhibition, actives largely listed as inhibitors | purified Giardia FBPA | A8B2U2; note: potency is the fitted concentration of half-maximal effect; nearly all actives have a fitted effect of over 55% in size
# Target sequence (A8B2U2 whole entry, looked up): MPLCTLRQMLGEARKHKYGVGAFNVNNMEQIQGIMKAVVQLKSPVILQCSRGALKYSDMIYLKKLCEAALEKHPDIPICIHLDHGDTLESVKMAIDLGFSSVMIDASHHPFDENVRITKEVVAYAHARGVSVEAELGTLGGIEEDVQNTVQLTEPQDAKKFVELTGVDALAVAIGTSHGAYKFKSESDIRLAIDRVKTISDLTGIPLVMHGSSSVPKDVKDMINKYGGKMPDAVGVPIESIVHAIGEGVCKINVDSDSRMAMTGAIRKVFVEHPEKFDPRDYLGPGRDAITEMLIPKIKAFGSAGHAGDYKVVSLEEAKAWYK
#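 Giardia FBPA (40 nM reagent) was preincubated 10 min at RT with compound (up to 57.5 uM final), then substrate plus GAPDH/TPI/NAD/arsenate coupling system with diaphorase/resazurin was added; resorufin fluorescence (525/598 nm) was read after 20 min.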
# LASV entry inh – qHTS for Inhibitors of binding or entry into cells for Lassa Virus; Potency, µM (titrated, usually from 37.9 µM), for inactives: at the top dose activity change, negative = inhibition, usual class: inhibitors; 1.2% of 300,000 active; Lassa virus pseudotype entry inhibition, cell reporter; AID 540256, 2011; calls by dose curve; tested in HEK293 cells; note: potency is the fitted concentration of half-maximal effect; nearly all actives have a fitted effect of over 50% in size
# HCV inh – qHTS Assay for Inhibitors of Hepatitis C Virus (HCV). Potency, µM (doses to about 41.8 µM), for the others: at the highest dose activity change, negative = inhibition, most hits filed as inhibitors. AID 651820, 2012. 3.4% of 340,000 active. Huh7.5.1 HCVcc-Cre infection, luciferase reporter, 44 h; note: potency is the fitted concentration of half-maximal effect
#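 Infectious HCVcc-Cre (~0.5 moi) was added to cells just after compound, with cells seeded 4 h earlier at 1,000 per well. Luciferase activity after 44 h culture reported infection; substrate was incubated 15 min at room temperature before reading.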
# HCMV antiviral – qHTS Assay for inhibitors of the human cytomegalovirus (HCMV) | HFF cells, HCMV-luciferase reporter, 72 h; hits give low values | activity change, negative = inhibition, % at 57.5 µM | 4.5% of 410,000 active; in the data active = activity change below about -60%; inconclusive = no clear call, values can overlap the other calls; inactive = above about -39%
#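 Two compound doses tested in HFFs infected with HCMV-luciferase, MOI 1 PFU/cell, 72 h at 37C. Lysate luminescence read with OneGlo; data normalized against buffer-only and 10uM Salinomycin inhibitor controls.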
# Marburg entry inh – qHTS for inhibitors of binding or entry into cells for Marburg Virus; Potency, µM (doses to about 37.8 µM), for inactives: top-dose activity change, negative = inhibition, actives largely listed as inhibitors; 1.8% of 300,000 active; Marburg virus pseudotyped entry inhibition, cell reporter; calls by dose curve; tested in HEK293 cells; note: potency is the fitted concentration of half-maximal effect
# An asterisk follows results filed as active; ? = inconclusive; . = no result given; [ ] = dose if it differs, or a comment. Unless noted, calls come from the whole dose curve; as a rule, active = well fitted curve in the direction sought with a large enough effect; inconclusive = small, poorly fitted or top-dose-only effect, or another doubt; inactive = no such curve, though single readings can be large; an effect the other way counts as inactive or inconclusive. % is set by controls: 0 for no effect and ±100 for the full control effect.
SMILES,FMDV inh,Giardia FBPA inh,LASV entry inh,HCV inh,HCMV antiviral,Marburg entry inh
COc1cc(C)c(NC(=O)CN(C)C)cc1Nc1nc(Nc2cccc(F)c2C(N)=O)c2cc[nH]c2n1,.,.,2.5µM*,.,.,.
Cc1cccc(/C=C2/S/C(=N/N=C3\CC4CCC3(C)C4(C)C)NC2=O)c1 (centres undefined),?,-1%,14µM*,?,-7,?
Cc1ccc(C(=O)C2=C(O)C(=O)N(Cc3cccnc3)C2c2ccc(Cl)cc2)o1 (centres undefined),16µM*,10%,-9%[46.1 µM],19%,-26,0%[46.1 µM]
COc1cccc(/C=N/Nc2ccc(S(=O)(=O)O)cc2)c1O,13%,2%,-1%,2%,35,6%
Cn1cnc(S(=O)(=O)N2CCC(C(=O)N3CCN(c4ccccc4F)CC3)CC2)c1,-20%,.,?,.,-16,.
O=C1/C(=C/c2ccncc2)Oc2cc(OS(=O)(=O)c3ccccc3)ccc21,?,0%,.,?,1,.
COc1cccc(-c2nc(N3CCCCC3)c3ccccc3n2)c1O,-22%,.,-8%,?,46,?
Cc1ccccc1N1CCN(c2ncnc3scc(-c4cccs4)c23)CC1,?,.,-43%,10µM*,-67*,23µM*
Cc1ccc2nc(-c3ccc(NC(=O)c4ccco4)cc3)[nH]c2c1,0%,-15%,?,?,-7,?
CCN(CC)S(=O)(=O)c1ccc2c(c1)N(CC(=O)NCCc1ccc(OC)c(OC)c1)C(=O)CO2,-9%,.,-26%[46.1 µM],.,?,.
CCOC(=O)c1ccc(-n2c(C)ccc2C)cc1,2%,0%,-3%,32%,1,5%
Cc1ccccc1NS(=O)(=O)c1cc(C(=O)Nc2cccc([N+](=O)[O-])c2)ccc1C,-71%,2%,11µM*,?,-95*,?
COc1cc(C)c(C)cc1S(=O)(=O)N1CCN(Cc2ccccc2)CC1,.,4%,1%,5%,-62*,-17%
CCOC(=O)c1cccn1C1C(=O)N(Cc2ccc(Cl)nc2)c2ccccc21 (centres undefined),.,.,.,.,-10,.
CCOc1ccccc1CNC(=O)c1ccc2nc(Cc3ccc(OC)cc3)oc2c1,-27%,.,-20%[46.1 µM],.,-32,.
CCOc1ccc(N2CC(NC(=O)c3cc4ccccc4o3)CC2=O)cc1 (centres undefined),-4%,.,-4%[46.1 µM],.,-5,.
Cc1ccc(NC(=O)CN2C(=O)C3(SCC(=O)N3c3cccc(Cl)c3)c3ccccc32)cc1C (centres undefined),-11%,.,?,.,-65*,.
COc1cccc(OCc2cc(C(=O)NCc3ccccn3)no2)c1,44%,9%,-4%[46.1 µM],2%,39,?
Cc1nc(SCc2nc3ccccc3[nH]2)c2oc3ccccc3c2n1,?,2%,-7%,25µM*,-16,?
COc1ccc(NC(=O)C2CCCN(S(=O)(=O)c3ccc(F)cc3)C2)cc1 (centres undefined),0%,.,-21%[46.1 µM],.,17,-8%[46.1 µM]
Cc1cc(=O)n(Cc2c(F)cccc2Cl)c2c1c(C)nn2-c1cccc(F)c1,-19%,.,14%[46.1 µM],.,6,.
COc1ccc(-c2cn(-c3ccc(C)c(Cl)c3)c(=S)[nH]2)cc1OC,?,11%,-15%[46.1 µM],?,-66*,?
COc1cccc(CNC(=S)NC2CCCC2)c1,15%,1%,8%,?,-61*,-4%
COc1ccc(C(c2nnnn2-c2c(C)cccc2C)N2CCC(n3c(=O)[nH]c4ccccc43)CC2)cc1 (centres undefined),?,.,.,.,-69*,.
COc1ccc(C(C)=O)cc1COc1ccccc1[N+](=O)[O-],-16%,4%,-24%[46.1 µM],6.3µM*,11,-2%[46.1 µM]
SMILES,FMDV inh,Giardia FBPA inh,LASV entry inh,HCV inh,HCMV antiviral,Marburg entry inh
COc1ccc(NS(=O)(=O)c2cc(NC(=O)c3cc(F)c(F)c(F)c3F)ccc2N2CCCC2)cc1,25%,-10%,.,?,-27,.
N#C/C(=C1/CCCCCN1)c1nc2ccccc2s1,.,4%,-5%,?,8,-28%
Cc1ccc(N2CC(C(=O)N3CCOCC3)CC2=O)cc1C (centres undefined),1%,4%,-7%,3%,-6,-1%[46.1 µM]
CCCCn1nc(NC(=O)c2cccs2)c2cc3ccccc3nc21,-12%,-19%,?,?,7,16µM*
CC[C@@H]1Cn2c(c3nc(-c4ccccc4)nc-3n(C)c2=O)N1,-15%,-21%,.,.,.,.
COc1ccccc1NCCC(=O)OCC(=O)NC1CC1,5%,0%,.,1%,-83*,.
CC1CC(C)CN(C(=O)CCNS(=O)(=O)c2ccc3c(c2)CCC(=O)N3)C1 (centres undefined),-1%,2%,0%,18%,-5,11%
O=C1CCCCC1CN1CCCCC1 (centres undefined),.,.,.,.,36,.
N/C(CCS(=O)(=O)c1ccc(Cl)cc1)=N\OC(=O)c1ccc(Cl)cc1,-30%,1%,.,-23%,16,.
C#C[C@H](N)CCC(=O)O,.,.,.,.,.,0%
O=C(NC1CC(=O)N(c2ccc(Cl)cc2)C1)c1cc2ccccc2o1 (centres undefined),-13%,.,-22%[46.1 µM],.,26,.
Cc1nnc(SCc2ccccc2Cl)c2cc3occc3n12,42%,.,16%[46.1 µM],.,27,.
C[C@H](CO)N1C[C@H](C)[C@@H](CN(C)S(C)(=O)=O)OCc2cn(nn2)CCCC1=O,.,.,.,.,-2,.
CCCCn1nc(NC(=O)c2cccs2)c2cc3cc(OC)ccc3nc21,-17%,-21%,-18%,10µM*,-36,?
OC(COc1ccccc1)Cn1c2ccccc2c2ccccc21 (centres undefined),-1%,-5%,0%,?,-19,-9%
CC(=O)N1CCc2cc(S(=O)(=O)NCCC(=O)N3CCN(Cc4ccccc4)CC3)ccc21,?,1%,?,?,-66*,3%
CC(C)C[C@@H](CN1CCCC1CN1C(=S)NC[C@@H]1Cc1ccc(O)cc1)N1C[C@H](Cc2ccc(O)cc2)N(CC2CCCCC2)C1=S (some centres undefined),?,.,.,?,-98*,.
FC(F)(F)c1nnc2c(Sc3ccccc3)nc3ccc(Cl)cc3n12,?,3%,?,11µM*,-103*,?
COc1cccc(N2CCN(S(=O)(=O)c3ccc4ccccc4c3)CC2)c1,-13%,.,?,22µM*,-25,?
NS(=O)(=O)c1ccc(CNC(=O)c2cc(-c3cccs3)nc3ccccc23)cc1,-21%,-4%,.,-10%,-34,.
Cc1cccc(C(=O)Nc2ccc(C(=O)/C=C/c3ccncc3)cc2)c1,11%,0%,?,-12%,-101*,?
COc1ccc(/C=C/C(=O)C2CC2)cc1COc1cccc(C)c1C,?,-5%,7.1µM*,?,25,?
COc1ccccc1NS(=O)(=O)c1ccc(-c2cnc(C3CC3)o2)cc1,-24%,.,.,-6%,-13,.

# Assay outcomes (PubChem)
